Data from PubChem BioAssay (NCI).
Compounds without any hit were thinned out: in the full panel of roughly 79,000, 15% have a hit. Unmarked numbers belong to inactive results. Activity calls are given as the source filed them. Rule as the data show it: active = growth inhibition above about 70%; inactive = the rest.

Experiment: NCI Yeast Anticancer Drug Screen. Data for the rad18 strain (AID 177)
Conditions: S. cerevisiae rad18 mutant growth inhibition, stronger effect = higher value
Description: Growth inhibition of yeast strains with defined genetic alterations is measured as a screen for potential anti-cancer activity. Selected strains with alterations in DNA damage repair or cell cycle control were exposed to compounds and growth inhibition was measured relative to vehicle treated controls. The strain used in this assay is rad18

| Structure (SMILES) | growth inhibition (at 1.2 µM) | growth inhibition (at 3.7 µM) | growth inhibition (at 11.0 µM) | growth inhibition (at 33.0 µM) | growth inhibition (at 100.0 µM) |
| --- | --- | --- | --- | --- | --- |
| Oc1ccc(C=Nc2ccccc2O)cc1 | 61% | 78% (active) | 76% (active) | 75% (active) | 85% (active) |
| NNC(=S)Nc1cccc(Cl)c1 | -17% | -11% | -6% | 24% | 88% (active) |
| CN(N=O)c1ccc(/C=C/c2ccnc3ccccc23)cc1 | 0% | 2% | 16% | 55% | 91% (active) |
| O=S(=O)(c1cc(Cl)ccc1O)c1cc(Cl)ccc1O | 26% | 84% (active) | 98% (active) | 99% (active) | 99% (active) |
| CN(Cc1cnc2nc(N)nc(N)c2n1)c1ccc(C(=O)NC(CCC(=O)O)C(=O)O)c2ccccc12 (stereo not given) | 17% | 25% | 38% | 79% (active) | 89% (active) |
| CN(C)CC1CCCc2ccccc2C1=O (stereo not given) | -14% | 7% | 2% | 38% | 85% (active) |
| Cc1cccc(/C=N/NC(=S)N(C)CCc2ccccn2)n1 | 92% (active) | 96% (active) | 98% (active) | 98% (active) | 98% (active) |
| CCCCC(=O)c1c(O)nc2sccn2c1=O | 17% | 20% | 72% (active) | 95% (active) | 97% (active) |
